Rows were chosen to be rich in hits. Some 4.7% of all compounds tested hit in one or more screens of this group.
tim10-1 inh: inhibits growth of tim10-1 mutant yeast; S. cerevisiae tim10-1 ts strain growth, BacTiter-Glo, 24 h; inhibition, % at 20 µM; hit rate 2.2% among 330,000;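 active = inhibition of at least 40%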;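 note: mutant grown at 25 °C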
TIM10 inh: inhibits growth of TIM10 yeast strain | inhibition, % at 10 µM | S. cerevisiae TIM10 strain growth, BacTiter-Glo luminescence, 24 h | AID 463195 | hit rate 1.4% among 330,000;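 active = inhibition of 40% or more at the single tested concentration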;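 note: wild-type TIM10 isogenic control strain grown at permissive 25 °C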
tim23-1 inh: tim23-1 yeast growth inhibition | hit rate 1.3% among 330,000 | S. cerevisiae tim23-1 growth, BacTiter-Glo luminescence, 24 h | AID 463212 | inhibition, % at 20 µM;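 active = growth inhibition of the mutant yeast at or above 50%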;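 note: temperature-sensitive mutant grown at 25 °C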
Calb FLC: affects C. albicans growth with fluconazole | C. albicans CaCi-2 (fluconazole-resistant clinical isolate) + fluconazole, Alamar Blue growth, 48 h | hit rate 0.57% among 300,000 | growth inhibition, % (concentration not given with the values);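 active = growth inhibition above about 58% in most replicates, limit read from the data, passing the limit was not always enough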;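 note: all wells also contain fluconazole at 8 µg/ml as a sub-toxic cotreatment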
SKKanGAS inh: inhibitors of SKKanGAS S. pyogenes growth in kanamycin (SK-promoter or general growth effect) | BacTiter-Glo, 6 h | inhibition, % at 7.5 µM | hit rate 1.3% among 300,000 | AID 1662;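 active = mean replicate score, as percent of positive control median, at least 50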;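 note: strain carries kanamycin resistance gene driven by streptokinase promoter and grows in 40 µg/ml kanamycin; loss of luminescence reflects streptokinase promoter inhibition or plain growth inhibition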
PfHsp90 yeast 2: growth inhibition of yeast expressing Plasmodium Hsp90; S. cerevisiae expressing PfHsp90, BacTiter-Glo ATP, 48 h; yeast lacking PDR1 and PDR3 efflux regulators; inhibition, % at 9.4 µM; hit rate 0.32% among 310,000;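 active = every replicate shows inhibition above about 80%, whatever the replicate mean, limit read from the data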
tim10-1 confirm: confirmation of tim10-1 mutant yeast growth inhibitors; hit rate 56% among 7,400; S. cerevisiae tim10-1 ts strain growth, BacTiter-Glo, 24 h; shares compounds with tim10-1 inh; inhibition, % at 20 µM;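 active = inhibition of yeast growth at or above a set limit in either of two repeat tests at 20 µM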;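 note: tim10-1 mutant grown at permissive 25 °C to find synthetic lethal compounds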
tim10 confirm: confirmation of TIM10 yeast growth inhibitors. shares compounds with TIM10 inh. S. cerevisiae tim10 strain growth, BacTiter-Glo luminescence, 24 h. inhibition, % at 10 µM. hit rate 63% among 4,600;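 active = inhibition of yeast growth at or above a set limit in either of two replicates at 10 µM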; note: this counterscreen used the strain with wild-type TIM10
tim23-1 confirm: confirmation of tim23-1 mutant yeast growth inhibitors | shares compounds with tim23-1 inh | S. cerevisiae tim23-1 growth, BacTiter-Glo luminescence, 24 h | inhibition, % at 20 µM | hit rate 83% among 4,400 | AID 463218;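 active = inhibition above about 39% in either of two replicate wells at 20 µM, limit read from the data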;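 note: temperature-sensitive tim23-1 mutant grown at 25 °C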
Each line names hits and unclear results; the compound was inactive in the other large screens (follow-up assays come after a bar, where shown).

Cc1noc2ncnc(Sc3ccc(Br)cc3)c12	tim10-1 inh 54, tim23-1 inh 65, Calb FLC 108 | tim10-1 confirm 74 | tim23-1 confirm 68
COc1ccc(NC(=O)CN(c2ccc(F)cc2)S(=O)(=O)c2ccccc2)c(OC)c1	none
COc1ccc(-c2cccc(C3CC=CC4C3C(=O)N(Cc3ccccc3)C4c3ccc(OC)c(Cl)c3)c2)cc1 (stereo not drawn)	tim10-1 inh 49, TIM10 inh 67, tim23-1 inh 58 | tim10-1 confirm 37 | tim10 confirm inactive | tim23-1 confirm 62
C#C[C@]1(O)CC[C@H]2[C@@H]3CCc4cc(O)ccc4[C@H]3CC[C@@]21C	tim10-1 inh 50, tim23-1 inh 52 (no result: Calb FLC) | tim10-1 confirm 34 | tim23-1 confirm 49
O=C(NC(=S)NCc1ccccc1)c1cccs1	tim10-1 inh 50.7, tim23-1 inh 61.5 | tim10-1 confirm 43.4 | tim23-1 confirm 52.0
COc1ccc(-c2nc3n(c(=O)c2C#N)CCCS3)cc1	none
Cc1oc(-c2ccccc2Cl)nc1CS(=O)CC(=O)NCCCN1CC(C)CC(C)C1 (stereo not drawn)	none
Cn1cnc2cc(NCc3cccs3)ccc21	none (no result: PfHsp90 yeast 2)
O=c1c2c(c(-c3ccccc3)nn1Cc1ccccc1)CCCC2	none
COC(=O)Cc1c(C)[nH]n(-c2cc(Cl)cc(Cl)c2)c1=O	tim10-1 inh 45, tim23-1 inh 70 | tim10-1 confirm 37 | tim23-1 confirm 63
O=C(Oc1cccc2c(O)cccc12)c1ccco1	none (no result: tim10-1 inh, TIM10 inh, tim23-1 inh, Calb FLC, SKKanGAS inh)
CCC(Oc1ccccc1)C(=O)Nc1ccc(S(=O)(=O)Nc2cnc3ccccc3n2)cc1 (stereo not drawn)	none
COc1ccc(-c2cn3c(C)c(C(=O)N4CCN(c5ccccc5F)CC4)sc3n2)cc1	tim10-1 inh 56, tim23-1 inh 56 | tim10-1 confirm 55 | tim23-1 confirm 67
CC(c1ccncn1)N(C)C(=O)c1ccc2oc(Cc3ccccc3)nc2c1 (stereo not drawn)	none
CC12CCC3c4ccc(O)cc4CCC3C1CCC2=O (stereo not drawn)	none (no result: Calb FLC, SKKanGAS inh)
CCOC(=O)CCCCCN1C(=O)c2cccc3cccc(c23)C1=O	none
O=C(NC1=NCCS1)c1cc(-c2cccs2)nc2ccccc12	tim10-1 inh 48, TIM10 inh 46, tim23-1 inh 50 | tim10-1 confirm 46 | tim10 confirm 31 | tim23-1 confirm 54
COc1ccc(C)cc1-n1nnnc1SCC(=O)NC1CCS(=O)(=O)C1 (stereo not drawn)	none (no result: Calb FLC, SKKanGAS inh)
Fc1ccc(Cc2nnc(-c3cccs3)o2)cc1	none
COc1cc2c3c(c1)C(C)=CC(C)(C)N3C(=O)C2=O	tim10-1 inh 41, tim23-1 inh 57 | tim10-1 confirm inactive | tim23-1 confirm 57
O=C(CC1C(=O)N(c2ccccc2)C(=S)N1c1ccccc1)c1ccccc1 (stereo not drawn)	tim10-1 inh 47, TIM10 inh 49, tim23-1 inh 52 | tim10-1 confirm 42 | tim10 confirm 40 | tim23-1 confirm 53
Cc1nn(-c2ccccc2)nc1CNC(=O)C1CCC1	none
O=C(/C=C/c1ccc(Cl)c(Cl)c1)n1cccn1	tim10-1 inh 61, TIM10 inh 50, tim23-1 inh 59 | tim10-1 confirm 41 | tim10 confirm inactive | tim23-1 confirm 44
Cc1ccccc1C(=O)NN1C(=O)CSC1=S	none (no result: PfHsp90 yeast 2)
CN(C)N=Nc1ccc(-c2cn(Cc3ccccc3)cn2)cc1	none
COc1ccc(/C=C\C(=O)c2c(O)ccc3c(C)cc(=O)oc23)cc1OC	tim10-1 inh 53, TIM10 inh 47, tim23-1 inh 54 | tim10-1 confirm 50 | tim10 confirm 51 | tim23-1 confirm 52

Bioassay records from PubChem BioAssay.
